The record followed here is PubChem BioAssay (EPA / NIEHS).

Read-out in assay [1]: Tumor necrosis factor receptor superfamily member 6 (Homo sapiens) (UniProt P25445)
Put plainly: LTEA_HepaRG_FAS: Life Technologies and Expression Analysis (LTEA) Assay for Fas cell surface death receptor (FAS) using HepaRG (AID 2283447). The note with it: mRNA level, 48 h; actives raise or lower the signal. The gist of the method:
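FAS transcript level was measured by TaqMan qRT-PCR against three housekeeping genes after 48 h chemical exposure. Cells were HepaRG, 0.5% DMSO vehicle, with a top concentration of 100 uM and half-log dilutions over eight points, in duplicate.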

Read-out in assay [2]: Fatty acid synthase (Homo sapiens) (UniProt P49327)
Put plainly: LTEA_HepaRG_FASN: Life Technologies and Expression Analysis (LTEA) Assay for Fatty Acid Synthase (FASN) using HepaRG (AID 2283448).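 As to AC50: differentiated human HepaRG liver cells in serum-free induction medium.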 The conditions noted are these: mRNA level, 48 h; actives raise or lower the signal. The gist of the method:
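In human HepaRG cultures, 48 h chemical exposure (up to 100 uM, 0.5% DMSO) preceded TaqMan qRT-PCR of FASN.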

Calls of active or inactive are those of the source. The calls were made as follows: active = hit-call score of the fitted dose curve at least 0.9, where 1 is the maximum; inactive = score below 0.9.

Chain of Fatty acid synthase (Homo sapiens) (P49327 whole entry, looked up): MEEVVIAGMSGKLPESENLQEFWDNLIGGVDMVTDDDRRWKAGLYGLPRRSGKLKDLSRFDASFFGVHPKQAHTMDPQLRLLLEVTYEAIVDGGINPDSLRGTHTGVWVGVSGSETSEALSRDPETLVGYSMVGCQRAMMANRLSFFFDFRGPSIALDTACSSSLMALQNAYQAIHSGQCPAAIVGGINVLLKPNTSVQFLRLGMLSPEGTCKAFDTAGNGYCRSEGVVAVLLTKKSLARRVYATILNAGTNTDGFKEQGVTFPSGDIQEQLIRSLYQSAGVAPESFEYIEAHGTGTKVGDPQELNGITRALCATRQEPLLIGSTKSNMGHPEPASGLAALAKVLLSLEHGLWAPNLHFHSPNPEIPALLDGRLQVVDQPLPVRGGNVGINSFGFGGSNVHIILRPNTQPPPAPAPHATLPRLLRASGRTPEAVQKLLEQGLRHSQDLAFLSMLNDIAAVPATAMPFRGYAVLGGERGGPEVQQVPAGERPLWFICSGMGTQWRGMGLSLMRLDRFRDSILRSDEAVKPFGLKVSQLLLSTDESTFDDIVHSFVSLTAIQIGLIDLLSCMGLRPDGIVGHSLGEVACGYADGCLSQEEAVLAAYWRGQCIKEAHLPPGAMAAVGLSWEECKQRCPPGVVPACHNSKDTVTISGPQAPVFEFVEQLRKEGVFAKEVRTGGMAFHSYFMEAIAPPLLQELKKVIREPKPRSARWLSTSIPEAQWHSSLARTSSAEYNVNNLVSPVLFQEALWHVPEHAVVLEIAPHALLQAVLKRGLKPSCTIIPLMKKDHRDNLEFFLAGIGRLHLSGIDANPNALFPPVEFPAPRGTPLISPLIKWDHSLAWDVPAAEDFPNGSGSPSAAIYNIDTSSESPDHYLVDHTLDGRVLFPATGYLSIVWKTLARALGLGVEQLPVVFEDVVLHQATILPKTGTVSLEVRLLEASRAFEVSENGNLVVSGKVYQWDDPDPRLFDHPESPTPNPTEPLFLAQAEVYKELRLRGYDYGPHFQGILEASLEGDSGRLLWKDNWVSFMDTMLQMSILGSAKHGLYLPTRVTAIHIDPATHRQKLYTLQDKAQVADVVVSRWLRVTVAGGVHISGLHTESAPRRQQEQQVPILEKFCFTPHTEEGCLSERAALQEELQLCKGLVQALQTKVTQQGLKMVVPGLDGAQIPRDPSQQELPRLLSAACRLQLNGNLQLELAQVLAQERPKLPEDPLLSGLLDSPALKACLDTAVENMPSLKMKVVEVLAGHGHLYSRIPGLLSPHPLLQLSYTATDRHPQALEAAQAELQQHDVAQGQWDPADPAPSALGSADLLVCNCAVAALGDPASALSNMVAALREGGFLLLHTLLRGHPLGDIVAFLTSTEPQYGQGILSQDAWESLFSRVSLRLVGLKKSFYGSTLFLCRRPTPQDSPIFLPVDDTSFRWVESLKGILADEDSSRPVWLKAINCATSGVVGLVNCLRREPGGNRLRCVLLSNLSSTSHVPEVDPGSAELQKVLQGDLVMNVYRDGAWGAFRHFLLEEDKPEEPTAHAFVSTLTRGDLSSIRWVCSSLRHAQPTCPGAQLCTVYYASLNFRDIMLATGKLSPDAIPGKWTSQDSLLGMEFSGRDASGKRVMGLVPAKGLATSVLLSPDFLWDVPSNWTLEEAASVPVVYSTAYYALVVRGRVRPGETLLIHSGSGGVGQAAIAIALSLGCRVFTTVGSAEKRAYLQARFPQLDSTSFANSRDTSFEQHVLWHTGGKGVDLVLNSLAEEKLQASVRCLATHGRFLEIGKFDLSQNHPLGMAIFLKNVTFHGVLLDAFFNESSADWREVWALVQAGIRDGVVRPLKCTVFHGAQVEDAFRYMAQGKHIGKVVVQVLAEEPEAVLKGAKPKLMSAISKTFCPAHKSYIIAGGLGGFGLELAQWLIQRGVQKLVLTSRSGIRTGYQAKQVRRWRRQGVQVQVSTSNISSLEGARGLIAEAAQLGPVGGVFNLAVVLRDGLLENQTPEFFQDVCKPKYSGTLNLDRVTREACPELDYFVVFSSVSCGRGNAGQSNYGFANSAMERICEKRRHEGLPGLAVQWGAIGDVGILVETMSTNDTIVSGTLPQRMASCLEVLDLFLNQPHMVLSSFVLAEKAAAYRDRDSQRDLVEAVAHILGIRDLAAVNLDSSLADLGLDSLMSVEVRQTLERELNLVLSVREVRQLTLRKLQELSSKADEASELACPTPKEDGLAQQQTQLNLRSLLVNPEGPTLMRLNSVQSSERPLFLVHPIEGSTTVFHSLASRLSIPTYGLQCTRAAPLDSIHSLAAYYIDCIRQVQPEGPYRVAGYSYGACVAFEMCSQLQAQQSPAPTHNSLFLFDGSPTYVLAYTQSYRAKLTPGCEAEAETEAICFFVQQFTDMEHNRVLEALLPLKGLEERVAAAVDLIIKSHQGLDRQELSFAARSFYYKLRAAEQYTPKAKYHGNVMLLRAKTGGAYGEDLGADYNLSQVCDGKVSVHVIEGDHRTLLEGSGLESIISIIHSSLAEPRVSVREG

Consider `CCCCCCCCCCCCN1CCCC1=O`, for which the outcome in assay [1] and in assay [2] was inactive.

In the case of `CCCCCCCC(=O)O`, the call in assay [1] and in assay [2] was inactive.

With `CC(C)(C)c1cc(C(C)(C)C)c(O)c(C(C)(C)C)c1`, the compound was classed as inactive in assay [1]. Further, in assay [2], the half-maximal activity concentration (AC50) was 50 µM (active).

With `CC(=O)NC1(c2cccc(F)c2)CCN(CC[C@@]2(c3ccc(Cl)c(Cl)c3)CN(c3ccccc3)C(=O)CO2)CC1`, the half-maximal activity concentration (AC50) in assay [1] was 71.9 µM (active). The compound was classed as inactive in assay [2].

For the compound `c1ccc2c(c1)Cc1ccccc1-2`, the call in assay [1] and in assay [2] was inactive.

Regarding `OCCC(F)(F)C(F)(F)C(F)(F)C(F)(F)C(F)(F)C(F)(F)F`, the call in assay [1] and in assay [2] was inactive.

In the case of `CCOC(=O)CC(O)(CC(=O)OCC)C(=O)OCC`, the result in assay [1] and in assay [2] was inactive.

In the case of `Cc1cc(CCN2CCN(c3nsc4ccccc34)CC2)cc2c1NC(=O)CC2(C)C`, the outcome in assay [1] was inactive. For the same compound, the half-maximal activity concentration (AC50) in assay [2] was 50 µM (active).

On to `CCCCCCCCCCCCc1ccccc1S(=O)(=O)O`, for which the AC50 in assay [1] is 50 µM (active); in assay [2] it was 74.5 µM (active).

As to `CC(C)(C)CC(C)(C)c1ccc(O)c(-n2nc3ccccc3n2)c1`, in assay [1], the outcome was inactive. In addition, the concentration at half-maximal activity (AC50) in assay [2] was 50 µM (active).

`CC(C)CCCCCCOC(=O)CCCCC(=O)OCCCCCCC(C)C`: the result in assay [1] and in assay [2] was inactive.

With `CCCOc1sc(C(=O)N2CCC(c3cc(CN)ccc3F)CC2)c(C)c1Br`, the result in assay [1] and in assay [2] was inactive.

Regarding `N#C[C@@H]1CC(F)(F)CN1C(=O)CNC1CC2CCC(C1)N2c1ncccn1` (some centres undefined), the call in assay [1] and in assay [2] was inactive.

On to `CC[C@H](C)[C@@H](C(=O)O)n1sc2ccccc2c1=O`, for which the call in assay [1] and in assay [2] was inactive.

With `Cc1oc(-c2ccccc2)nc1CCOc1ccc(C[C@H](Nc2ccccc2C(=O)c2ccccc2)C(=O)O)cc1`, the AC50 in assay [1] is 92.4 µM (active); in assay [2], 31.9 µM (active).

Turning to `CN(C)C=O`, the compound was called inactive in assay [1] and in assay [2].

Take `CCCCC(CC)COC(=O)CCCCC(=O)OCC(CC)CCCC` (centres undefined): the compound was classed as inactive in assay [1] and in assay [2].
